# Measured values as given in publication PMC11062922 (Nature Chemical Biology, 2023).
# Read-outs that look alike come from different tables or passages of the source.
# Tests used:
# AAK1 = tested on: AAK1; design: species or system human, MV4-11 + K-562 + COLO205 + SK-N-BE2 + OVCAR-8; conditions: read-out: apparent Kd, n = 1
# BMP2K = tested on: BMP2K; design: species or system human, MV4-11 + K-562 + COLO205 + SK-N-BE2 + OVCAR-8; conditions: read-out: apparent Kd, n = 1
# CLK1 = tested on: CLK1; design: species or system human, MV4-11 + K-562 + COLO205 + SK-N-BE2 + OVCAR-8; conditions: read-out: apparent Kd, n = 1
# CLK4 = tested on: CLK4; design: species or system human, MV4-11 + K-562 + COLO205 + SK-N-BE2 + OVCAR-8; conditions: read-out: apparent Kd, n = 1
# CSNK2A1;CSNK2A3 = tested on: CSNK2A1;CSNK2A3; design: species or system human, MV4-11 + K-562 + COLO205 + SK-N-BE2 + OVCAR-8; conditions: read-out: apparent Kd, n = 1
# CSNK2A2 = tested on: CSNK2A2; design: species or system human, MV4-11 + K-562 + COLO205 + SK-N-BE2 + OVCAR-8; conditions: read-out: apparent Kd; compound concentrations:100 nM and 1000 nM (sheet 'Samples'); n = 1
# FLT4 = tested on: FLT4; design: species or system human, MV4-11 + K-562 + COLO205 + SK-N-BE2 + OVCAR-8; conditions: read-out: apparent Kd, n = 1
# GAK = tested on: GAK; design: species or system human, MV4-11 + K-562 + COLO205 + SK-N-BE2 + OVCAR-8; conditions: read-out: apparent Kd, n = 1
# GSK3A = tested on: GSK3A; design: species or system human, MV4-11 + K-562 + COLO205 + SK-N-BE2 + OVCAR-8; conditions: read-out: apparent Kd, n = 1
# GSK3B = tested on: GSK3B; design: species or system human, MV4-11 + K-562 + COLO205 + SK-N-BE2 + OVCAR-8; conditions: read-out: apparent Kd, n = 1
# PAK4 = tested on: PAK4; design: species or system human, MV4-11 + K-562 + COLO205 + SK-N-BE2 + OVCAR-8; conditions: read-out: apparent Kd, n = 1
# PKN1 = tested on: PKN1; design: species or system human, MV4-11 + K-562 + COLO205 + SK-N-BE2 + OVCAR-8; conditions: read-out: apparent Kd, n = 1
# PKN3 [1] = tested on: PKN3; design: species or system human, MV4-11 + K-562 + COLO205 + SK-N-BE2 + OVCAR-8; conditions: read-out: apparent Kd; compound concentrations:100 nM and 1000 nM (sheet 'Samples'); n = 1;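 for IC50: NanoBRET target engagement in HEK293T cells transiently expressing full-length PKN3 with C-terminal NanoLuc, displacement of fluorescent tracer K5 (500 nM), BRET read after 2 h equilibration at 37 °C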
# PRKAG1 = tested on: PRKAG1; design: species or system human, MV4-11 + K-562 + COLO205 + SK-N-BE2 + OVCAR-8; conditions: read-out: apparent Kd, n = 1
# Q6ZSR9 = Q6ZSR9 (human, UniProt Q6ZSR9); design: species or system MV4-11 + K-562 + COLO205 + SK-N-BE2 + OVCAR-8; conditions: read-out: apparent Kd; compound concentrations:100 nM and 1000 nM (sheet 'Samples'); n = 1
# RET = tested on: RET; design: species or system human, MV4-11 + K-562 + COLO205 + SK-N-BE2 + OVCAR-8; conditions: read-out: apparent Kd, n = 1
# SIK2 = tested on: SIK2; design: species or system human, MV4-11 + K-562 + COLO205 + SK-N-BE2 + OVCAR-8; conditions: read-out: apparent Kd, n = 1
# MELK = tested on: MELK; design: species or system human, MV4-11 + K-562 + COLO205 + SK-N-BE2 + OVCAR-8; conditions: read-out: apparent Kd; compound concentrations: 100 nM and 1000 nM (sheet 'Samples'), CATDS: 3.6400689102280299E-3; n = 1
# NUAK1 = tested on: NUAK1; design: species or system human, MV4-11 + K-562 + COLO205 + SK-N-BE2 + OVCAR-8; conditions: read-out: apparent Kd; compound concentrations: 100 nM and 1000 nM (sheet 'Samples'), CATDS: 3.5163912979630598E-3; n = 1
# PKN3 [2] = conditions: hek293t cells
# [3] = compound concentrations:100 nM and 1000 nM (sheet 'Samples')
# Sequence of Q6ZSR9 (Q6ZSR9 whole entry, looked up): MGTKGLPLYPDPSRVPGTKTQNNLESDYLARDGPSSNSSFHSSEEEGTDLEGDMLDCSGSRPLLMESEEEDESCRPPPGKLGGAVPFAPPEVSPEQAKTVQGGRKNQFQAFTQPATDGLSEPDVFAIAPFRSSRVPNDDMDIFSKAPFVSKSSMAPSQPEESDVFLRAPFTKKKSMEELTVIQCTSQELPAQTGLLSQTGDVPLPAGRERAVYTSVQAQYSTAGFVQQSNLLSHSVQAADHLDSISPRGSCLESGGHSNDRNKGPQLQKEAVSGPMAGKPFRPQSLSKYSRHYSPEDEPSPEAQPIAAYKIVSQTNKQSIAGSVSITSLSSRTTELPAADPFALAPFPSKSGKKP
smiles,measurement,setting,value
CN1C[C@@H]2Cn3c(c(C4=C(c5cn(C)c6ccccc56)C(=O)NC4=O)c4ccccc43)C[C@H]2C1.Cl [RO0320234-001],potency estimated from few doses,AAK1; [3],403 nM
same,potency estimated from few doses,BMP2K; [3],933 nM
same,potency estimated from few doses,CLK1; [3],162 nM
same,potency estimated from few doses,CLK4; [3],500 nM
same,potency estimated from few doses,CSNK2A1;CSNK2A3; [3],836 nM
same,potency estimated from few doses,CSNK2A2,784 nM
same,potency estimated from few doses,FLT4; [3],878 nM
same,potency estimated from few doses,GAK; [3],186 nM
same,potency estimated from few doses,GSK3A; [3],99 nM
same,potency estimated from few doses,GSK3B; [3],50.7 nM
same,potency estimated from few doses,PAK4; [3],558 nM
same,potency estimated from few doses,PKN1; [3],1970 nM
same,potency estimated from few doses,PKN3 [1],1500 nM
same,potency estimated from few doses,PRKAG1; [3],352 nM
same,potency estimated from few doses,Q6ZSR9,533 nM
same,potency estimated from few doses,RET; [3],371 nM
same,potency estimated from few doses,SIK2; [3],230 nM
Cn1ncc2c(N)ncnc21 [SKF-18267],potency estimated from few doses,"AAK1; compound concentrations: 100 nM and 1000 nM (sheet 'Samples'), CATDS: 4.0309487407882601E-3",1310 nM
same,potency estimated from few doses,"BMP2K; compound concentrations: 100 nM and 1000 nM (sheet 'Samples'), CATDS: 3.9456431934801499E-3",1380 nM
same,potency estimated from few doses,"CLK1; compound concentrations: 100 nM and 1000 nM (sheet 'Samples'), CATDS: 4.6708282192626498E-3",936 nM
same,potency estimated from few doses,"CLK4; compound concentrations: 100 nM and 1000 nM (sheet 'Samples'), CATDS: 3.9570541670233801E-3",1370 nM
same,potency estimated from few doses,"CSNK2A1;CSNK2A3; compound concentrations: 100 nM and 1000 nM (sheet 'Samples'), CATDS: 3.9180257487408596E-3",1410 nM
same,potency estimated from few doses,"FLT4; compound concentrations: 100 nM and 1000 nM (sheet 'Samples'), CATDS: 3.68265662419527E-3",1670 nM
same,potency estimated from few doses,"GAK; compound concentrations: 100 nM and 1000 nM (sheet 'Samples'), CATDS: 4.6125077933925696E-3",961 nM
same,potency estimated from few doses,"GSK3A; compound concentrations: 100 nM and 1000 nM (sheet 'Samples'), CATDS: 6.4966954074714102E-3",507 nM
same,potency estimated from few doses,"GSK3B; compound concentrations: 100 nM and 1000 nM (sheet 'Samples'), CATDS: 6.1120630546354802E-3",562 nM
same,potency estimated from few doses,MELK,1720 nM
same,potency estimated from few doses,NUAK1,1910 nM
same,potency estimated from few doses,"PAK4; compound concentrations: 100 nM and 1000 nM (sheet 'Samples'), CATDS: 4.003241038036E-3",1330 nM
same,potency estimated from few doses,"PKN1; compound concentrations: 100 nM and 1000 nM (sheet 'Samples'), CATDS: 4.0652178532190096E-3",1280 nM
same,potency estimated from few doses,"PRKAG1; compound concentrations: 100 nM and 1000 nM (sheet 'Samples'), CATDS: 6.4543335305036397E-3",512 nM
same,potency estimated from few doses,"RET; compound concentrations: 100 nM and 1000 nM (sheet 'Samples'), CATDS: 4.7446456770992903E-3",906 nM
same,potency estimated from few doses,"SIK2; compound concentrations: 100 nM and 1000 nM (sheet 'Samples'), CATDS: 4.9685571215498103E-3",824 nM
Cl.ON=C1CCc2cc(-c3nc(C4CCNCC4)[nH]c3-c3ccncc3)ccc21 [SB-614067-R],potency estimated from few doses,PKN3 [1],125 nM
same,IC50,"PKN3 [2]; read-out: Average, SD, n = 4",22.9 µM
same,IC50,PKN3 [2]; read-out: Rep 1,19.1 µM
same,IC50,PKN3 [2]; read-out: Rep 2,20.6 µM
same,IC50,PKN3 [2]; read-out: Rep 3,50.1 µM
same,IC50,PKN3 [2]; read-out: Rep 4,1.84 µM
COc1cccc(NC(=O)NC2CCN(c3ccnc(Nc4cc(OC)c(OC)c(OC)c4)n3)C2)c1 (stereo not shown) [GSK1379763A],potency estimated from few doses,"AAK1; compound concentrations: 100 nM and 1000 nM (sheet 'Samples'), CATDS: 1",1850 nM
